Data reported in publication PMC4336329 (PLoS ONE, 2015).
The campaign covered roughly 310,000 compounds. About 14,000 (4.5%) showed an effect of 50% or more. Effects have a minus sign here. The entries come from a sample that favours strong results as a whole.

Target: human ether-à-go-go-related gene (hERG) potassium channel (human, UniProt Q12809)
Experiment: primary screen, population patch clamp on CHO cells stably expressing hERG; higher = less effect of the substance
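Also: peak tail current of the secondary pulse compared with the same well before compound.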

Sequence of human ether-à-go-go-related gene (hERG) potassium channel (Q12809 whole entry, looked up): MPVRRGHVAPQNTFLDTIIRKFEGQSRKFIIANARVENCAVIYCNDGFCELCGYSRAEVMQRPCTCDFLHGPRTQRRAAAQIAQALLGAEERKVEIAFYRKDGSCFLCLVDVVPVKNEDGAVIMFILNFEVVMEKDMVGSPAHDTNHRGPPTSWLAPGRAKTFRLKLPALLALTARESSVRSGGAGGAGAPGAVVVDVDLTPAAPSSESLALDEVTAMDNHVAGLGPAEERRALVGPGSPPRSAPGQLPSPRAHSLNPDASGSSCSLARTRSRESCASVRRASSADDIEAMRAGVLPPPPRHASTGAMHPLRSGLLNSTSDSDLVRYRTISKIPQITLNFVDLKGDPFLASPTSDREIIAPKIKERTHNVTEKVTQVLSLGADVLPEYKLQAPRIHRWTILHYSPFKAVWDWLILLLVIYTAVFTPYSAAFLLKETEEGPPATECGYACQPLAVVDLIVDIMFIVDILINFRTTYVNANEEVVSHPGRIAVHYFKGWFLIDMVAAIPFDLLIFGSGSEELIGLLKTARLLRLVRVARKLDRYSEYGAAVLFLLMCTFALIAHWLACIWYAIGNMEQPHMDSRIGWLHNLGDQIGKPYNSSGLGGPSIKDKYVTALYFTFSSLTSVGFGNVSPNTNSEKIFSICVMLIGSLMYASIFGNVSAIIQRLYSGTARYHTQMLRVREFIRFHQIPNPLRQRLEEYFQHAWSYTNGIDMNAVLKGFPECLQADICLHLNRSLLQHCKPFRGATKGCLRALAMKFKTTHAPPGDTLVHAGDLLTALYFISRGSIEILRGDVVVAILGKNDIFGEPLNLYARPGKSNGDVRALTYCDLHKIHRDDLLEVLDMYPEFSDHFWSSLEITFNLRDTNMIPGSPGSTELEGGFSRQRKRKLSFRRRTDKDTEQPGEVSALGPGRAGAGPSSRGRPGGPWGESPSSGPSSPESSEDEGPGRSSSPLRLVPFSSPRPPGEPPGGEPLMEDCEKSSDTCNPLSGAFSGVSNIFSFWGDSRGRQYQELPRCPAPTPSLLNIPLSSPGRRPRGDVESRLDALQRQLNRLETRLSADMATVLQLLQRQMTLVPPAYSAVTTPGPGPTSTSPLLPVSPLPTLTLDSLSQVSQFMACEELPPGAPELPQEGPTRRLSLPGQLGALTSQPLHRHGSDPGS

Row | Compound | hERG current change (%, negative = inhibition) at 10uM [%]
1 | CN1CCN(C(=O)c2ccc(CS(=O)Cc3ccc(Cl)cc3)o2)CC1 (stereo not shown) | 13.1
2 | O=[N+]([O-])c1ccccc1/C=C/CN1CCCCC1 | -6.44
3 | COc1ccccc1NC(=O)CN1CCN(CC(=O)Nc2ccc3c(c2)OCO3)CC1 | -72
4 | CCCN1CCN(C(c2cc3cc(OCC)ccc3[nH]c2=O)c2nnnn2C2CCCCC2)CC1 (stereo not shown) | -46.4
5 | COc1ccc(C2(C(=O)Nc3ccc(C(=O)O)cc3)CCOCC2)cc1 | 9.95
6 | Cc1ccc([N+](=O)[O-])cc1NC(=O)c1ccc2c(c1)OCO2 | 11.4
7 | Cn1c(N)c(C(=O)COC(=O)CCc2nc3ccccc3s2)c(=O)n(C)c1=O | 5.93
8 | CN(C)CCCn1c(SCC(=O)N2c3ccccc3Sc3ccccc32)nc2ccccc2c1=O | -39.5
9 | CCOC(=O)C1CCN(c2c(N3CCCC(C(=O)OCC)C3)c(=O)c2=O)CC1 (stereo not shown) | -22.8
10 | COC(=O)C1=C(C)OC(N)=C(C#N)C1c1cc(OC)c(OCC(N)=O)cc1Cl (stereo not shown) | -10
11 | COC(=O)c1[nH]c2cc(OC)ccc2c1NC(=O)CN1CCN(c2cccc(C)c2)C(C)C1 (stereo not shown) | -0.154
12 | CSc1ccc(C(=O)NCC(c2ccco2)N(C)C)cc1[N+](=O)[O-] (stereo not shown) | 17.8
13 | C=CCNC(=O)/C(=C\c1ccc([N+](=O)[O-])cc1)NC(C)=O | 2.33
14 | CCOC(=O)c1nc(NCc2cccnc2)c2ccccc2n1 | -15.3
15 | CCn1c2ccccc2c2cc(NC(=O)c3cccc([N+](=O)[O-])c3C)ccc21 | 7.76
16 | Cc1cccn2c(=O)c(/C=C(\C#N)C(=O)NCc3ccco3)c(N3CCOCC3)nc12 | -50.9
17 | COc1ccc(NC(=S)NCc2cccnc2)cc1OC | 5.8
18 | COc1cccc(NC(=O)Cn2nc(Cc3cccnc3)c3ccccc3c2=O)c1 | -34.6
19 | CCCN1CNC(=S)N(CCc2ccccc2)C1 | 8.83
20 | COc1ccc(NC(=O)CN(C)CC(=O)NC2CCC(C)CC2)cc1 (stereo not shown) | 0.408
21 | O=C(COc1ccc(-c2ccccc2)cc1)NNC(=O)Nc1ccccc1 | -2.73
22 | CN(C)c1ccc(NC(=O)CSc2nnc(-c3ccco3)c(-c3ccco3)n2)cc1 | 6.58
